AGP1-GFP MLPCN: modulators of TOR pathway AGP1-GFP in S. cerevisiae; S. cerevisiae AGP1-GFP multiplex flow cytometry, 3 h; GFP as percent of DMSO wells; GFP response vs DMSO, % at 10 µM; 320,000 compounds, 0.02% hits;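 active = GFP response relative to DMSO above a set limit, near screen average plus 3 SD, cut at about 150% in these data; inconclusive = fewer than 70 cells counted for the yeast strain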;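 also: median GFP channel fluorescence of the gated AGP1 strain per well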
LAP4-GFP MLPCN: alters LAP4-GFP fluorescence in TOR pathway yeast screen | S. cerevisiae LAP4-GFP multiplex, flow cytometry GFP, 3 h; median GFP as percent of DMSO wells | GFP response vs DMSO, % at 10 µM | 320,000 compounds, 0.34% hits | AID 2023;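 active = GFP response vs DMSO above a set limit, about the screen mean plus 3 SD, cut at about 150% in these data; inconclusive = under 70 cell events counted for the yeast strain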
CIT2-GFP yeast: modulators of TOR pathway CIT2-GFP in S. cerevisiae; S. cerevisiae CIT2-GFP strain, flow cytometry, 3 h; 100 means same as DMSO wells; 320,000 compounds, 0.065% hits; GFP response vs DMSO, % at 10 µM;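 active = GFP response relative to DMSO above a set limit, near the screen mean plus 3 SD, cut at about 150% in these data; inconclusive = Fewer than 70 cells measured for a yeast strain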;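 also: ratio of well median GFP fluorescence to mean of DMSO wells on the plate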
RPL19A-GFP yeast: modulators of TOR pathway RPL19A-GFP in S. cerevisiae | 330,000 compounds, 0.3% hits | S. cerevisiae RPL19A-GFP strain, flow cytometry, 3 h; stronger effect = lower value | percent response vs DMSO, % at 10 µM | AID 2025;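 active = percent response vs DMSO below 50%; inconclusive = fewer than 70 events counted for the yeast strain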;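 also: median channel GFP fluorescence of the barcoded RPL19A-GFP strain; ratio of sample median GFP to plate DMSO average so 100% = DMSO; lower means less RPL19A-GFP as with rapamycin TOR inhibition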
MEP2 TOR yeast: modulators of TOR pathway MEP2-GFP in S. cerevisiae | S. cerevisiae MEP2-GFP strain, flow cytometry GFP, 3 h; 100% = DMSO control level | GFP response vs DMSO, % at 10 µM | 330,000 compounds, 0.51% hits | AID 2016;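 active = GFP response versus DMSO above a set limit, roughly screen mean plus 3 SD, cut at about 180% in these data; inconclusive = fewer than 70 cells counted for a yeast strain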;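 also: median GFP fluorescence of the barcode-gated MEP2-GFP cells per well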
LAP4-GFP pick2: yeast LAP4-GFP modulation, second cherry pick | GFP response vs DMSO, % at 10 µM | shares compounds with LAP4-GFP MLPCN | S. cerevisiae LAP4-GFP strain, flow cytometry GFP, 3 h | 590 compounds, 20% hits;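 active = GFP signal as percent of the solvent control above about 150%, meaning raised reporter expression, limit read from the data; inconclusive = fewer than 70 cells counted in the well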;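 also: ratio of well median GFP fluorescence to plate DMSO mean so 100% = DMSO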
MEP2-GFP pick2: yeast MEP2-GFP modulation, second cherry pick; 590 compounds, 10% hits; AID 2622; GFP response vs DMSO, % at 10 µM; shares compounds with LAP4-GFP MLPCN; S. cerevisiae MEP2-GFP strain, flow cytometry GFP, 3 h;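 active = GFP signal above 150% of the solvent control wells, that is a rise of more than half; inconclusive = fewer than 70 yeast cells counted in the well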;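 also: median channel GFP fluorescence of all gated yeast cells per well; ratio of median GFP to plate DMSO average so 100% = DMSO level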
RPL19A-GFP pick2: second confirmation of modulators of TOR reporter RPL19A-GFP in yeast. shares compounds with LAP4-GFP MLPCN. S. cerevisiae RPL19A-GFP strain, flow cytometry GFP, 3 h; stronger effect = lower value; 100% means same as DMSO wells. GFP response vs DMSO, % at 10 µM. 590 compounds, 3% hits;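 active = under 65% GFP response relative to DMSO; inconclusive = yeast strain with under 70 measured events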;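 also: median GFP channel fluorescence per well over the all cells gate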
CIT2-GFP pick2: reconfirmed modulator of CIT2-GFP TOR reporter in yeast | shares compounds with LAP4-GFP MLPCN | S. cerevisiae CIT2-GFP strain, flow cytometry GFP, 3 h; DMSO control wells read 100% | GFP response vs DMSO, % at 10 µM | 590 compounds, 8% hits;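 active = GFP response vs DMSO above about 150%, limit read from the data; inconclusive = fewer than 70 events counted for a yeast strain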;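 also: median green fluorescence per well over all gated yeast cells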
AGP1-GFP pick2: reconfirmed modulator of AGP1-GFP TOR reporter in yeast; shares compounds with LAP4-GFP MLPCN; S. cerevisiae AGP1-GFP strain, flow cytometry GFP, 3 h; percent response vs DMSO, % at 10 µM; 590 tested, under 10 active; AID 2643;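 active = over 150 percent of DMSO response; inconclusive = yeast strain measured with under 70 events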;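 also: median GFP channel fluorescence over all cells without mother daughter split; sample median GFP divided by mean DMSO control so 100% equals DMSO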
s288c autofluor: compound is autofluorescent in yeast s288c cells; 610 tested, under 10 active; fluorescence change (kMESF span) at 33 µM; shares compounds with LAP4-GFP MLPCN; S. cerevisiae s288c, 520 nm autofluorescence, flow cytometry, 3 h; stronger effect = higher value; zero means same as solvent-only cells;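 active = fluorescence span over the dose series, or activity score, above about 33, limit read from the data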
The depositor's hits bear a star; u = inconclusive; [ ] = dose if it differs, or a comment. Only some compounds are listed: those with a hit (about 0.92% of all), similar ones and a draw of the others.

SMILES	AGP1-GFP MLPCN	LAP4-GFP MLPCN	CIT2-GFP yeast	RPL19A-GFP yeast	MEP2 TOR yeast	others
CN1/C(=C\C(=O)c2ccco2)C(C)(C)c2ccccc21	92	180*	96	81	102	LAP4-GFP pick2=104;MEP2-GFP pick2=105;RPL19A-GFP pick2=102;CIT2-GFP pick2=107;AGP1-GFP pick2=97
COc1ccc(-c2cc3nc4n(c(=O)c3s2)CCC4)cc1	65	110	68	65	111	LAP4-GFP pick2=95;MEP2-GFP pick2=103;RPL19A-GFP pick2=64*;CIT2-GFP pick2=85;AGP1-GFP pick2=69;s288c autofluor=0.5
Cc1[nH]c(C)c(S(=O)(=O)N2CCN(c3cccc(Cl)c3)CC2)c1C(=O)N1CCCC1	100	86	102	100	103
CN(O)/C=c1/ccc2c(n1)C(=O)C=CC=2	87	275*	116	90	98	s288c autofluor=0.21
CCCCN1CCC(COC(=O)c2cc(Cl)c(N)c3c2OCCO3)CC1	94	98	86	98	96
COc1cccc(N=CC2=C(O)CCCC2=O)c1	99	106	92	93	102
CCO[C@H]1OC(C(=O)O)=C[C@@H](c2ccc(C(F)(F)F)cc2)[C@@H]1CCCO	102	95	100	98	102
O=C(Nc1nc2ccc(F)cc2s1)c1ccccn1	102	178*	106	90	103	s288c autofluor=0.82
COc1ccc(C(=O)COC(=O)CN2C(=O)c3ccccc3C2=O)c(OC)c1	100	108	105	104	120
O=C(/C=C/c1ccc(Cl)cc1)c1cccnc1	40	88	55	58	94	LAP4-GFP pick2=111;MEP2-GFP pick2=108;RPL19A-GFP pick2=100;CIT2-GFP pick2=111;AGP1-GFP pick2=94
Cc1cccc(/C=C/C(=O)c2ccc([N+](=O)[O-])o2)c1	61	176*	80	90	84	LAP4-GFP pick2=247*;MEP2-GFP pick2=150*;RPL19A-GFP pick2=93;CIT2-GFP pick2=157*;AGP1-GFP pick2=102;s288c autofluor=9.7
COc1ccccc1C(=O)NNC(=S)NC(=O)c1cccs1	126	186*	122	125	108	s288c autofluor=0.2
Cc1cccc(NC(=O)c2nc[nH]c2C(=O)N[C@@H](C)C(=O)OC(C)(C)C)c1	78	160*	77	97	90	LAP4-GFP pick2=110;MEP2-GFP pick2=98;RPL19A-GFP pick2=94;CIT2-GFP pick2=92;AGP1-GFP pick2=95
CNC(=O)C(=O)NCC1CCCN1S(=O)(=O)c1cccs1 (stereo unspecified)	114	107	109	105	106
COCCNC(=O)c1cc(C(=O)CC(C)C)c[nH]1	95	101	100	100	100
Oc1c(Br)cc(Br)cc1C=Nc1ccc2c(c1)OCO2	87	152*	97	91	96	s288c autofluor=-0.11
COc1ccc(Br)cc1/C=N/NC(=O)CN1CCN(Cc2ccccc2)CC1	121	120	113	108	116
COc1ccc(-n2nc3c(N4CCC(C(=O)NCc5cccc(C)c5)CC4)nnc(C)c3c2C)cc1	u	59	u	52	235*[may fluoresce violet]
COc1ccc2c(c1)c(/C=C/c1cc[n+](C)cc1)cn2C	118	138	196*	118	214*	s288c autofluor=6.8
OCCC1CN(Cc2cccc3c2OCO3)CCN1C1CCCCC1 (stereo unspecified)	104	94	107	109	105
O=C(N/N=C/c1c[nH]c2ccccc12)c1ccc(O)c(O)c1	89	90	98	95	103
CC(=O)[C@]1(O)Cc2c(O)c3c(c(O)c2[C@@H](O[C@H]2C[C@H](N)[C@H](O)[C@H](C)O2)C1)C(=O)c1ccccc1C3=O	89	152*	91	107	119	LAP4-GFP pick2=151*;MEP2-GFP pick2=153*;RPL19A-GFP pick2=111;CIT2-GFP pick2=140;AGP1-GFP pick2=108;s288c autofluor=2.7
CCOC(=O)Cn1c(CN2CCOCC2)nc2c1c(=O)n(C)c(=O)n2C	106	222*	101	69	95	LAP4-GFP pick2=108;MEP2-GFP pick2=119;RPL19A-GFP pick2=101;CIT2-GFP pick2=115;AGP1-GFP pick2=99
COC(=O)c1cc(-c2c(-c3ccc4c(c3)OCO4)noc2-c2ccsc2)cc([N+](=O)[O-])c1	89	102	98	102	86
CC(=O)Oc1oc(-c2ccccc2)nc1/C=N/c1ccccn1	80	140	86	93	89
SMILES	AGP1-GFP MLPCN	LAP4-GFP MLPCN	CIT2-GFP yeast	RPL19A-GFP yeast	MEP2 TOR yeast	others
COC(=O)c1cn(C(=O)c2ccc(C)c(C)c2)c2ccccc12	91	151*	78	88	86	LAP4-GFP pick2=98;MEP2-GFP pick2=100;RPL19A-GFP pick2=98;CIT2-GFP pick2=100;AGP1-GFP pick2=100
O=C(NCCCn1ccnc1)C1CC(c2ccccc2Cl)=NO1 (stereo unspecified)	102	101	96	100	93
CC(C)CNc1nc(N)c([N+](=O)[O-])c(NC2CCCCC2)n1	109	103	107	102	101
CCN1/C(=C/c2ccc3cc(C)ccc3[n+]2CC)Sc2ccc3sccc3c21	124	300*	366*	90	588*	s288c autofluor=8.8
Cc1ccc(-c2nn(C(C)(C)C)c3ncnc(NS(=O)(=O)c4ccc([N+](=O)[O-])cc4)c23)cc1	104	120	100	96	101
COC(=O)C1C(=O)C2=C(CC1C)Nc1ccccc1NC2c1ccc(C)s1 (stereo unspecified)	95	86	100	103	99
Cc1ccc(NC(=O)c2nc(S(=O)(=O)Cc3ccccc3)ncc2Cl)cc1	92	152*	74	95	86	s288c autofluor=-0.3
CC(C)[C@]1(c2ccccc2)ON(c2ccccc2C(F)(F)F)C1=O	93	94	94	94	94	LAP4-GFP pick2=109;MEP2-GFP pick2=103;RPL19A-GFP pick2=104;CIT2-GFP pick2=114;AGP1-GFP pick2=108;s288c autofluor=-0.2
CSc1nnc(-c2cc3c(s2)-c2ccccc2CC3)o1	69	151*	91	96	100	LAP4-GFP pick2=101;MEP2-GFP pick2=100;RPL19A-GFP pick2=102;CIT2-GFP pick2=95;AGP1-GFP pick2=91
Cc1ccc(-c2ccc(C(=O)Nc3cccc(F)c3)o2)c2ccccc12	80	171*	80	99	93	LAP4-GFP pick2=104;MEP2-GFP pick2=115;RPL19A-GFP pick2=99;CIT2-GFP pick2=100;AGP1-GFP pick2=99
O=C(Oc1oc(-c2ccco2)nc1C=Nc1ccccc1)c1ccoc1	72	217*	87	91	87	s288c autofluor=-9.6
O=C1c2ccccc2C(=O)N1SC1CCCCC1	70	68	56	59	78	LAP4-GFP pick2=96;MEP2-GFP pick2=116;RPL19A-GFP pick2=101;CIT2-GFP pick2=115;AGP1-GFP pick2=101
COc1ccc(NCc2cccnc2)cc1	97	88	97	100	94
COc1ccc(N2C(=O)C(Cl)=C(Nc3c(C)n(C)n(-c4ccccc4)c3=O)C2=O)cc1	91	142	95	94	99	s288c autofluor=0.4
